Common to all, as to assay: log2 fold change, soluble protein after heating vs DMSO (PISA); higher = thermal stabilisation; K562 cells, 10 uM, 30 min; active = over 0.2 and 3.5 SD of the protein, either way, in both replicates (recomputed)
Compound in one experiment: Cc1ccc(NC(=O)c2ccc(CN3CC[C@H](N(C)C)C3)c(C(F)(F)F)c2)cc1Nc1nccc(-c2cncnc2)n1 [bafetinib]
The essentials: (§1)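 K562 cells (2×10^6 cells/mL) were treated with 10 μM compound for 30 min, and aliquots were heated for 3 min over 48°C-58°C. Pooled aliquots were extracted in PBS with 0.5% NP-40 at 4°C, and the supernatant after 21,000xg for 90 min was measured by TMTpro 16plex LC-MS/MS with channel sums equalised. Reported thermal stability, relative to control samples and from duplicates, is a log2 fold change.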

Compound in another experiment: Cc1cn(-c2cc(NC(=O)c3ccc(C)c(Nc4nccc(-c5cccnc5)n4)c3)cc(C(F)(F)F)c2)cn1 [nilotinib]
In outline:
as §1

Compound in experiment [1]: Cc1nc(Nc2n[nH]c3c2CN(C(=O)N[C@H](CN(C)C)c2ccccc2)C3(C)C)c2sccc2n1
In outline:
as §1

Compound in a further experiment: Cc1nc(Nc2ncc(C(=O)Nc3c(C)cccc3Cl)s2)cc(N2CCN(CCO)CC2)n1 [dasatinib]
The essentials: as §1

Compound in experiment [2]: Cc1ncc(-c2ccnc(Nc3ccc(S(C)(=O)=O)cc3)n2)n1C(C)C
The essentials:
as §1

Compound in experiment [3]: Cn1cc(-c2ccc3c(c2)CCN3C(=O)Cc2cccc(C(F)(F)F)c2)c2c(N)ncnc21
In outline:
as §1

Compound in experiment [4]: Cn1cc(-c2ccc3nnc(C(F)(F)c4ccc5ncccc5c4)n3n2)cn1
In outline:
as §1

Compound in another experiment: Cn1cncc1[C@@](N)(c1ccc(Cl)cc1)c1ccc2c(c1)c(-c1cccc(Cl)c1)cc(=O)n2C [tipifarnib]
In outline:
as §1

Compound in the next experiment: FC(F)(F)c1ccc(/C=C/c2nc(COc3ccc(CCCCn4ccnn4)cc3)co2)cc1 [mubritinib]
The essentials: as §1

Compound in experiment [5]: NC(=O)Nc1cc(-c2cccc(F)c2)sc1C(=O)N[C@H]1CCCNC1
The essentials:
as §1

Compound in experiment [6]: NC(=O)c1cnc(N[C@@H]2CCCC[C@@H]2N)nc1Nc1cccc(-n2nccn2)c1
In outline: as §1

Compound in experiment [7]: NC1(c2ccc(-c3nc4ccn5c(=O)[nH]nc5c4cc3-c3ccccc3)cc2)CCC1
In outline: as §1

Compound in experiment [8]: NCC(=O)Nc1ccc(-n2nc(C(F)(F)F)cc2-c2ccc3c(ccc4ccccc43)c2)cc1
In outline: as §1

Compound in the next experiment: Nc1ccccc1NC(=O)c1ccc(CNC(=O)OCc2cccnc2)cc1 [entinostat]
In outline: as §1

Compound in a further experiment: O=C(O)c1ccc2c(c1)nc(Nc1cccc(Cl)c1)c1ccncc12 [silmitasertib]
The essentials:
as §1

Compound in experiment [9]: Cc1cccc(CC(=O)N2CCc3c2ccc(-c2cn(C)c4ncnc(N)c24)c3F)n1
The essentials:
as §1

Compound in the next experiment: O=C(CCCCCCC(=O)Nc1ccccc1)NO [vorinostat]
The essentials:
as §1

Compound in experiment [10]: O=C1NC(=O)C(c2cnc3ccccn23)=C1c1cn2c3c(cc(F)cc13)CN(C(=O)N1CCCCC1)CC2
The essentials:
as §1

Compound in another experiment: O=C(CCCCCCNC(=O)c1cnc(N(c2ccccc2)c2ccccc2Cl)nc1)NO [citarinostat]
The essentials:
as §1

Compound in experiment [11]: c1cc(OCCN2CCCCC2)cc(-c2n[nH]c3ccc(-c4nnc[nH]4)cc23)c1
The essentials: as §1

The full data set covers some 7,900 targets. This sample favours those with a hit. About 0.6% of all pairs of compound and target were hits. Values without a mark were called inactive.

Chain of UniProt Q8N573 (Q8N573 whole entry, looked up): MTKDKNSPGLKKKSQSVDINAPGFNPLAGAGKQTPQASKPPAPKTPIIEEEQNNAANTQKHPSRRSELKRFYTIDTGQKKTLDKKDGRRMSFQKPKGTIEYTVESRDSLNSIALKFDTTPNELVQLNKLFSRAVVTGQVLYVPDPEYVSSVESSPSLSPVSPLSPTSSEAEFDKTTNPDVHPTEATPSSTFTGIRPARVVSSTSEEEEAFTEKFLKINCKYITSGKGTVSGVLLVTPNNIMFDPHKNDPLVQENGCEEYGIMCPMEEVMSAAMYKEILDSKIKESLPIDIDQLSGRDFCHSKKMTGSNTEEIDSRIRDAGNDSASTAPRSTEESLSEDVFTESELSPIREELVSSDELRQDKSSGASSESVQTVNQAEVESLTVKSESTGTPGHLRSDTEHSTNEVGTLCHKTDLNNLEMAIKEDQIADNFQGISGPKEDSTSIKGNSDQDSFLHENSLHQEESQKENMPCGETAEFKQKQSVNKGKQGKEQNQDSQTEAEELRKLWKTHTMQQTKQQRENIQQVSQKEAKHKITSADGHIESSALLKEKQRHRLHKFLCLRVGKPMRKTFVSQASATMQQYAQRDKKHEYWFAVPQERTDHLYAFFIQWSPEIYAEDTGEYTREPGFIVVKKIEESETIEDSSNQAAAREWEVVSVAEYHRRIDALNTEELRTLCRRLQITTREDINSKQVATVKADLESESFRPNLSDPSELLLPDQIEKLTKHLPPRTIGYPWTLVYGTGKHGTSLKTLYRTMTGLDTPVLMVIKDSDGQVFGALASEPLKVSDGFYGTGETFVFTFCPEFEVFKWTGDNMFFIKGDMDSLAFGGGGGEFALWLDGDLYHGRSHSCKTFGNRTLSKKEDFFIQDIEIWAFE
Chain of UniProt Q9UBD5 (Q9UBD5 whole entry, looked up): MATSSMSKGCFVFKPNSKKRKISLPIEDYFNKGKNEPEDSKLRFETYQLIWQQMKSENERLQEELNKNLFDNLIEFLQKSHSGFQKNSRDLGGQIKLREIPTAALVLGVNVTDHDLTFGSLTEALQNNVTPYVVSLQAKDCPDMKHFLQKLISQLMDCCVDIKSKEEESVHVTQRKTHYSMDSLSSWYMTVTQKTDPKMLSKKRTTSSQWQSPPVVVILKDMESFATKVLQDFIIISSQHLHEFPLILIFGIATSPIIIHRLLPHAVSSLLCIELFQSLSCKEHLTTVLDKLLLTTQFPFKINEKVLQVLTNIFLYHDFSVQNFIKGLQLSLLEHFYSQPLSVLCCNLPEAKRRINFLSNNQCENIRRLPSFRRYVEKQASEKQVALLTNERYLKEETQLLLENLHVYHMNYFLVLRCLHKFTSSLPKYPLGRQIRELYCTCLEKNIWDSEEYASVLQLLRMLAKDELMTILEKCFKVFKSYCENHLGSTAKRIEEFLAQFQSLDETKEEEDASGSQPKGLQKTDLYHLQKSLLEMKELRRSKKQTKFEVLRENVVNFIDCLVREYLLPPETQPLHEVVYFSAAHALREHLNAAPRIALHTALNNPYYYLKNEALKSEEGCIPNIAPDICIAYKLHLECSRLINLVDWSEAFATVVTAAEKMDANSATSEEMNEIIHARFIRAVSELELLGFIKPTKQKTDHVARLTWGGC
Chain of UniProt P40692 (P40692 whole entry, looked up): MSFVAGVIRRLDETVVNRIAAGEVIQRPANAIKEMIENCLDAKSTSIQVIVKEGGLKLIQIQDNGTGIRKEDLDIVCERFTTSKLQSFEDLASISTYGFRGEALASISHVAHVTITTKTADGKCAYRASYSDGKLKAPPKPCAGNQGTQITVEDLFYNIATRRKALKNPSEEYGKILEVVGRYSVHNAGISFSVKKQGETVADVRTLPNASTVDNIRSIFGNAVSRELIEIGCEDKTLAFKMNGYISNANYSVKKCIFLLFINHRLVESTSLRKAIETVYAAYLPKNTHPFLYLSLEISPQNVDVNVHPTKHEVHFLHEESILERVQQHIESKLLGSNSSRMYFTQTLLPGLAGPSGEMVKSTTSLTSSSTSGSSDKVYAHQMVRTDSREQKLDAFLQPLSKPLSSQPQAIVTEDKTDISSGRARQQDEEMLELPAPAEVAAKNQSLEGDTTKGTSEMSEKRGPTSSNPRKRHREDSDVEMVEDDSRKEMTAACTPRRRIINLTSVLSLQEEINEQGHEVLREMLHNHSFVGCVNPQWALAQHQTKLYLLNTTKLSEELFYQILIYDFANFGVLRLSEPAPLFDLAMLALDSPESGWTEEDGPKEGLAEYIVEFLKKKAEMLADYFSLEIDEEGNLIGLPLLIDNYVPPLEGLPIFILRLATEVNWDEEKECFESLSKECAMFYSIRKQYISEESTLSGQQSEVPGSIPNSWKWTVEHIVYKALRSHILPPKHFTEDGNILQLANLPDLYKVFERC
Chain of UniProt Q4G0T1 (Q4G0T1 whole entry, looked up): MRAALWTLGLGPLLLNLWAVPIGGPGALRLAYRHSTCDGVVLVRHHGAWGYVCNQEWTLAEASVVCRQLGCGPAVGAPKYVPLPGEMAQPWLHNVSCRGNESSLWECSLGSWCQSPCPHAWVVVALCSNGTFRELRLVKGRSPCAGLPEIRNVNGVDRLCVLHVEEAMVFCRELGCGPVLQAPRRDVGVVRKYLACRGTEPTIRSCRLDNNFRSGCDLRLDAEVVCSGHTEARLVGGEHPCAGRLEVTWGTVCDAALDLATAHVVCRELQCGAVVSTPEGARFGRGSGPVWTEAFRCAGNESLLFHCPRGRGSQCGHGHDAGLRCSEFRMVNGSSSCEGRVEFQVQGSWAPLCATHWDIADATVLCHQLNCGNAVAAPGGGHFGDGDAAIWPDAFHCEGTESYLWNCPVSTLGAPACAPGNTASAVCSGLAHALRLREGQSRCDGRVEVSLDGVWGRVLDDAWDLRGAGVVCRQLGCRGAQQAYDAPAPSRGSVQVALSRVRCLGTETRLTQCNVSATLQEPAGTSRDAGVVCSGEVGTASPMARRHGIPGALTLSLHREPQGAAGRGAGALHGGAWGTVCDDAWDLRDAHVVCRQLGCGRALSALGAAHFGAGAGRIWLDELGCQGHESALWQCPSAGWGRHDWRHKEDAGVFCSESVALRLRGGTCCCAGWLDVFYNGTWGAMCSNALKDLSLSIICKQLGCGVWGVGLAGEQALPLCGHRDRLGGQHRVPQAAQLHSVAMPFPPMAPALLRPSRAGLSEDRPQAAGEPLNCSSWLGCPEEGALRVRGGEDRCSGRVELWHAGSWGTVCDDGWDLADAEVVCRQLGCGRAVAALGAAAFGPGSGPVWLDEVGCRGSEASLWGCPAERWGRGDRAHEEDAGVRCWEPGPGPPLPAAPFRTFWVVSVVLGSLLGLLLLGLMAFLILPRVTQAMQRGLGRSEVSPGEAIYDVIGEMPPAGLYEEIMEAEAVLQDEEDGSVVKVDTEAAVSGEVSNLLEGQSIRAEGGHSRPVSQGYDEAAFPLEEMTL
Chain of UniProt Q9Y6X9 (Q9Y6X9 whole entry, looked up): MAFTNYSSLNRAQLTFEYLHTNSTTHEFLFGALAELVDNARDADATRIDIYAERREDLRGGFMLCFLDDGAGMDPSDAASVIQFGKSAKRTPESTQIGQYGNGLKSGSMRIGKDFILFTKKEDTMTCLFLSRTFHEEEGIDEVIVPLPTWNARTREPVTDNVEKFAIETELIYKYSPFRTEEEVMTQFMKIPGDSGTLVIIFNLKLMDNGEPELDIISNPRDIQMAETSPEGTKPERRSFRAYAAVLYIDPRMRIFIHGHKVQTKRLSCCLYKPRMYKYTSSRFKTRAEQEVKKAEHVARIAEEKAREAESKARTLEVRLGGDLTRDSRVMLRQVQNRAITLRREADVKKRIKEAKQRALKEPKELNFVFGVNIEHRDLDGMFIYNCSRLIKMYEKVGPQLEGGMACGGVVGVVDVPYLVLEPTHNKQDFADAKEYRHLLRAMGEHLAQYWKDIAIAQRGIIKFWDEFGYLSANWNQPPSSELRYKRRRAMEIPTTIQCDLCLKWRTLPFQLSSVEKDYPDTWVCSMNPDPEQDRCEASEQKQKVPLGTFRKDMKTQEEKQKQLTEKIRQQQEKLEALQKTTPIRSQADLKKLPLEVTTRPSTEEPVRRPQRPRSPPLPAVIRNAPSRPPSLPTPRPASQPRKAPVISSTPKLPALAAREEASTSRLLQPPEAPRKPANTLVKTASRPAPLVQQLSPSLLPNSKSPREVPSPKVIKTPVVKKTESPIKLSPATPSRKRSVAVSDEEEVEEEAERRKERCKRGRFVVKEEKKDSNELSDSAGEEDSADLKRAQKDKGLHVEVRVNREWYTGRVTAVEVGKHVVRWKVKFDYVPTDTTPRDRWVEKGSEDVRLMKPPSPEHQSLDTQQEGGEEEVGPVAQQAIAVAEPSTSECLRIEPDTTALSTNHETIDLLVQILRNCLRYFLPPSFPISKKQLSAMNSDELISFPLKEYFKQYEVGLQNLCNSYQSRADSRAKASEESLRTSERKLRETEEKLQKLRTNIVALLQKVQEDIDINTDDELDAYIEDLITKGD
Chain of UniProt P03886 (P03886 whole entry, looked up): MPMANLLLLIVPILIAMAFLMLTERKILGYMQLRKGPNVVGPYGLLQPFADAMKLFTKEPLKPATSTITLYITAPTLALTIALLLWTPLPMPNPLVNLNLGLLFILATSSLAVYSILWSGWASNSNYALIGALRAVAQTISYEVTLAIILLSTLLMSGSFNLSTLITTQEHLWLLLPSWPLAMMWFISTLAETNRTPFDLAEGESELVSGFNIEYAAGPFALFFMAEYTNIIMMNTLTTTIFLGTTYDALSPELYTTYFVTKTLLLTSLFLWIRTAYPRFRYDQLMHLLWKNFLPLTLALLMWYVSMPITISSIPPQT
Chain of UniProt P0C024 (P0C024 whole entry, looked up): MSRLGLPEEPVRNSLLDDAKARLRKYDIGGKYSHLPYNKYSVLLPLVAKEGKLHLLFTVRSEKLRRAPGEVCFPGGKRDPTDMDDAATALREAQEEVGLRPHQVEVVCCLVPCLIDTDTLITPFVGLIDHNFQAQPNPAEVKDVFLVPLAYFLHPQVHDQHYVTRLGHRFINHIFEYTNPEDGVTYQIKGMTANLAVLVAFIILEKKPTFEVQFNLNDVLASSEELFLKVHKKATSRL

Take NA isoform 3 (UniProt Q4G0T1): the log2 fold change was -0.198 with bafetinib; -0.021 with nilotinib; -0.009 in [1]; -0.093 in the experiment with dasatinib; 0.01 in experiment [2]; -0.065 in [3]. Further, the log2 fold change in [4] is 0.059; with tipifarnib it was -0.066; in the experiment with mubritinib it was -0.066; in experiment [5], -0.114; in experiment [6], -0.207; in experiment [7] it was 0.015. In addition, the log2 fold change in experiment [8] is -0.02; in the experiment with entinostat it was 0.01; with silmitasertib it was 0.037.
With NUDT7 (UniProt P0C024), the log2 fold change is 0.418 with bafetinib; -0.122 in experiment [9]; 0.093 in the experiment with nilotinib; 0.006 in experiment [1]; -0.03 in [2]; 0.027 in experiment [4]. In addition, the log2 fold change is 0.01 in [5], -0.05 with entinostat, 0.286 in the experiment with vorinostat and 0.12 in experiment [10].
On to OSBPL2 (UniProt Q9H1P3), for which the log2 fold change in experiment [3] was 0.37; with tipifarnib, -0.009; with mubritinib it was 0.465; in experiment [7], -0.443; with silmitasertib, 0.148.
For ORC3 (UniProt Q9UBD5), the log2 fold change in experiment [6] is 0.067; in the experiment with citarinostat, 0.032; in experiment [11], -0.195.
As to MT-ND1 (UniProt P03886), the log2 fold change was -0.199 in the experiment with bafetinib; 0.102 in the experiment with nilotinib; -0.079 in [1]; -0.149 in the experiment with dasatinib; -0.061 in [2]; 0.066 in experiment [3]. In addition, the log2 fold change was -0.036 in experiment [4]; 0.633 (active) with tipifarnib; 0.114 with mubritinib; 0.166 in experiment [5]; 0.244 in experiment [6]; -0.004 in experiment [7]. In addition, the log2 fold change in [8] is 0.289; with entinostat it was -0.051; in the experiment with citarinostat it was 0.05; with silmitasertib, 0.039; in [10] it was 0.1; in experiment [11], -0.075.
As for NEK3 (UniProt P51956), the log2 fold change in [9] was -0.246; with nilotinib it was -0.026; in experiment [1], -0.173; with dasatinib, -0.055; in [2], -0.037; in [3], 0.101. The log2 fold change in experiment [4] was -0.002; with tipifarnib, -0.088; in the experiment with mubritinib, -0.076; in [5], 0.09; in [6] it was 0.156; in [7], -0.119. In addition, the log2 fold change in [8] is 0.011; with entinostat, 0.016; with vorinostat it was -0.256; with citarinostat, 0.099; with silmitasertib, 0.043; in experiment [10], -0.017. Further, the log2 fold change in [11] is -0.063.
For PAFAH2 (UniProt Q99487), the log2 fold change was -0.083 with bafetinib; -0.146 in the experiment with dasatinib; 0.079 in experiment [3]; 0.029 in experiment [4]; 0.611 (active) in the experiment with tipifarnib; 0.079 in experiment [5]. In addition, the log2 fold change in experiment [6] was -0.194; in experiment [8], 0.04; with entinostat it was 0.075.
Regarding MORC2 (UniProt Q9Y6X9), the log2 fold change in the experiment with bafetinib was -0.036; with tipifarnib, 0.018; with mubritinib it was 0.126; in [6] it was -0.193; in [7], -0.118; with silmitasertib it was -0.066. Also, the log2 fold change in experiment [10] was -0.151.
OXR1 isoform 2 (UniProt Q8N573): the log2 fold change in [9] is -0.009; in the experiment with nilotinib, -0.028; in experiment [1], -0.002; in the experiment with dasatinib it was 0; in experiment [2] it was -0.094; in experiment [3], 0.15. Further, the log2 fold change in [4] was 0.099; in the experiment with tipifarnib, -0.019; in experiment [6] it was 0.054; in [8], -0.046; in the experiment with vorinostat, 0.01; with citarinostat it was 0.013. The figures for the log2 fold change in experiment [10] and in [11] were -0.096 and -0.053, respectively.
Consider MLH1 (UniProt P40692), for which the log2 fold change with bafetinib was -0.063; in experiment [9], 0.035; in the experiment with dasatinib it was -0.212; in [3], 0.005; with tipifarnib it was 0.047; with mubritinib, -0.073. For the same target, the log2 fold change in [6] was 0.058; in experiment [7], -0.102; in the experiment with vorinostat, -0.042; with silmitasertib it was -0.017; in [10], -0.098.

For the origin of these results see the supplement of paper PMC10849652.
